# In PubChem BioAssay (NCATS):
# Records with an inconclusive call do not appear. The source made the active and inactive calls. Unless noted, no rule for the calls is given here.
# Assays:
# [1] = qHTS Assay for Identifying Gametocytocidal Compounds (AID 743244; active = well fitted curve in the direction sought with a large enough effect; an effect the other way counts as inactive or inconclusive; also: potency is read from the fitted curve at half-maximal effect;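 as to max response: % is scaled to controls: 0 for no effect and ±100 for the full control effect; actives lower the fluorescent signal which means gametocytes are killed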); conditions: P. falciparum 3D7 stage III-V gametocytes, alamarBlue, 72 h; max response: stronger effect = lower value
# Method in brief: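 3D7 gametocytes, stages III–V, 20,000/well; cpd 72 h, 37 °C/5% CO2; + alamarBlue 24 h; fluor. Ex 525/Em 598.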
# [2] = qHTS profiling for inhibitors of Plasmodium falciparum (3D7) proliferation (AID 743322);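 also: infected erythrocytes exposed to compound for 72 h before lysis; 100% = DMSO vehicle wells and 0% = 0.29 µM artemisinin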; conditions: P. falciparum 3D7 proliferation; at 28.7 µM (top of the series) unless noted
# Method in brief: (§1)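 Parasite DNA was quantified by SYBR Green I fluorescence (ex 485, em 535 nm) after overnight lysis in saponin/Triton buffer at room temperature. Cultures at 0.3% parasitemia and 2.5% hematocrit were first exposed to compound for 72 h at 37 C; signals were normalised to artemisinin (0.29 uM) and vehicle wells.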
# [3] = qHTS profiling for inhibitors of Plasmodium falciparum (DD2) proliferation (AID 743323); conditions: lower = more inhibition; at 28.7 µM (top of the series) unless noted
# Method in brief: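 Parasite proliferation measured via DNA-dye fluorescence, as uninfected erythrocytes lack DNA. Cultures at 0.3% parasitemia and 2.5% hematocrit incubated 72 h with compound; signal scaled between vehicle and 0.29 uM artemisinin wells.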
# [4] = qHTS profiling for inhibitors of Plasmodium falciparum (HB3) proliferation (AID 743324; active = well fitted curve in the direction sought with a large enough effect; an effect the other way counts as inactive or inconclusive;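 also: 100% = DMSO vehicle wells and 0% = artemisinin-treated control wells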); conditions: Plasmodium falciparum HB3 blood-stage proliferation; at 28.7 µM (top of the series) unless noted
# Method in brief: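 SYBR Green fluorescence (485 ex/535 em) of lysed cultures, incubated overnight at room temperature in the dark, quantifies parasite DNA. Infected erythrocytes at 0.3% parasitemia and 2.5% hematocrit were exposed 72 h; values normalized to DMSO and 0.29 uM artemisinin controls.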
# [5] = qHTS profiling of the MIPE4 collection as inhibitors of Plasmodium falciparum (3D7) proliferation (AID 743344);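 also: scaled between DMSO vehicle wells and 0.29 µM artemisinin as full inhibition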; conditions: P. falciparum 3D7 in erythrocytes, SYBR Green DNA fluorescence, 72 h; at 28.5 µM (top of the series) unless noted
# Method in brief: as §1
# [6] = qHTS profiling of the MIPE4 collection as inhibitors of Plasmodium falciparum (DD2) proliferation (Rep 2) (AID 743346); conditions: P. falciparum Dd2 in erythrocytes, SYBR Green DNA, 72 h; at 28.5 µM (top of the series) unless noted
# Method in brief: as §1
# [7] = qHTS profiling of the MIPE4 collection as inhibitors of Plasmodium falciparum (HB3) proliferation (AID 743347);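 also: plate controls were DMSO vehicle wells for no effect and artemisinin wells for full effect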; conditions: P. falciparum HB3 in erythrocytes, SYBR Green DNA, 72 h; at 28.5 µM (top of the series) unless noted
# Method in brief: as §1
# [8] = High-throughput drug toxicity screening in the BPDCN cell line Gen2.2 (AID 1224824); conditions: Gen2.2 BPDCN cells; at 45.8 µM (top of the series) unless noted;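 also: cells exposed to compounds for 48 h before reading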
# Method in brief: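 Gen2.2, 500 cells/well, phenol red-free RPMI/10% FBS/Pen-Strep; 48 h cpd, 37 °C/5% CO2; CTG lum, 15 min RT. Norm: DMSO = 100%, bortezomib 9.2 uM final = 0%.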
# [9] = High-throughput drug toxicity screening in the BPDCN cell line Cal-1 (AID 1224825); conditions: Cal-1 BPDCN cell viability, qHTS; at 45.8 µM (top of the series) unless noted
# Method in brief: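 Viability of the BPDCN line Cal-1 is measured as ATP-based luminescence (CellTiter-Glo) following 48 h incubation with compounds. Percent activity uses DMSO-treated wells as 100% and 9.2 uM bortezomib as 0%.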
# [10] = qHTS assay for measurement of the activity of small molecule inhibitors on Zika virus induced Caspase-3 activity in human iPSC derived neural progenitor cells (hNPCs) (AID 1224857; active = well fitted curve in the direction sought with a large enough effect; an effect the other way counts as inactive or inconclusive; also: % of control where 0% means no effect; nearly all actives have a fitted effect of over 65% in size)
# Method in brief: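 Cells were plated at 350 per well and grown 16 to 20 hours. Compound pretreatment lasted one hour, after which ZIKV (2 FFU/cell) was added for 6 hours. Percent inhibition was normalized between uninfected and infected controls.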
# [11] = qHTS assay for measurement of the activity of small molecule inhibitors on Zika virus induced Caspase-3 activity in human astrocytoma cells (AID 1224859; active = well fitted curve in the direction sought with a large enough effect; an effect the other way counts as inactive or inconclusive;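 also: plate controls were ZIKV-infected untreated cells for no effect and uninfected cells for full effect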)
# Method in brief: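 Percent inhibition of virus-induced caspase-3/7 signal is calculated against uninfected and ZIKV-infected control cells. Cells are SNB-19, infected at 2 FFU/cell for 6 h after 1 h compound exposure.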
# [12] = qHTS Screen of the MIPE 4.0 Collection Against Ewings Sarcoma (RDES) (AID 1259252; active = well fitted curve in the direction sought with a large enough effect; an effect the other way counts as inactive or inconclusive; also: nearly all actives have a fitted effect of over 35% in size; also: potency is read from the fitted curve at half-maximal effect)
# Method in brief: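 Compound titrations go onto adherent log-phase cells 4 h after seeding, incubate 48 h at 37C, then CellTiter-Glo luminescence reports viability relative to DMSO and cell-free controls.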
# [13] = qHTS profiling of the MIPE4 collection as inhibitors of Plasmodium falciparum (DD2) proliferation (AID 743345); conditions: P. falciparum Dd2 in erythrocytes, SYBR Green DNA, 72 h; at 28.5 µM (top of the series) unless noted
# Method in brief: as §1
Compound,max response [1],remaining parasite growth % (stronger effect = lower value) [2],"activity, percent of control [3]","remaining proliferation (% of control), lower = more inhibition [4]","parasite growth, % of DMSO control [5]","parasite growth, % of control (lower = inhibition) [6]","growth, % of control [7]","cell viability, % of control (lower = more cytotoxic) [8]",viability (% of control) [9],Potency [10],Potency [11],Potency [12],"parasite growth remaining, % of DMSO control (lower = more inhibition) [13]",Potency [1]
CCCCCCCCCCCCCC(=O)N[C@H](CO)[C@H](O)c1ccc([N+](=O)[O-])cc1,-2.76% (inactive),90.4%,82.3%,73.2%,55.9%,33%,24.3%,1.84%,5.68%,inactive,inactive,inactive,–,–
CN1C(=O)C(Cc2c[nH]c3ccccc23)NC1=S (centres undefined),15.9% (inactive),109%,91.5%,73.5%,338%,123%,245%,70.1%,106%,inactive,inactive,inactive,99%,–
CC[C@H](C)C(=O)O[C@H]1C[C@H](O)C=C2C=C[C@H](C)[C@H](CC[C@@H](O)C[C@@H](O)CC(=O)O)[C@H]21,-1.33% (inactive),–,–,–,96%,162%,101%,113%,113%,inactive,inactive,inactive,105%,–
CN(C)CCCNC(=O)c1ccc(-c2cc(O)c3ncccc3c2)cc1,–,3.59%,5.19%,5.15%,25.8%,23.5%,8.59%,48.4%,19.6%,inactive,inactive,16.6 µM (active),15.1%,2.96 µM (active)
Cc1ccccc1C(=O)c1ccc(Nc2ccc(Br)cc2N)cc1Cl,–,–,–,–,27.4%,40%,28.4%,182%,79.6%,inactive,inactive,23.5 µM (active),44.1%,–
Cc1cnc(CNC(=O)c2c(=O)c3ccc(N4CCCN(C)CC4)nc3n3c2sc2ccccc23)cn1,–,–,–,–,6.1% [at 9.64 µM],13.1% [at 9.64 µM],3.84% [at 9.64 µM],230% [at 23.2 µM],1.44% [at 23.2 µM],inactive,inactive,7.24 µM (active),8.18% [at 9.64 µM],–
O=C(NCCCCN1CCOCC1)c1cc2ccccc2o1,–,–,–,–,89%,41.5%,87.4%,213%,109%,inactive,inactive,inactive,99.3%,–
O=[N+]([O-])c1ccc(Nc2ccccc2-c2ccccc2)c2nonc12,–,–,–,–,33.4%,46.7%,75.1%,145%,88.7%,inactive,inactive,inactive,83.4%,–
O=C(CCCN1CCN(c2ccc(F)cc2)CC1)NC1c2ccccc2CSc2ccccc21 (centres undefined),–,–,–,–,76%,80.9%,57.9%,91.5%,58.7%,inactive,inactive,14.8 µM (active),98.7%,–
Cc1ccc(S(=O)(=O)Nc2nc3ccccc3nc2Nc2ccc3nsnc3c2)cc1,–,–,–,–,25.4% [at 9.64 µM],36% [at 9.64 µM],77.4% [at 9.64 µM],7.38% [at 23.2 µM],14.1% [at 23.2 µM],inactive,inactive,8.12 µM (active),88% [at 9.64 µM],–
CN[C@@H]1CN(c2ccc3c(=O)c(C(=O)O)cn(-c4nccs4)c3n2)C[C@@H]1OC,–,–,–,–,9.37% [at 9.64 µM],8.12% [at 9.64 µM],8.57% [at 9.64 µM],7.46% [at 23.2 µM],3.44% [at 23.2 µM],inactive,inactive,1.29 µM (active),7.58% [at 9.64 µM],–
Cc1cccc(-c2[nH]c(C(C)(C)C)nc2-c2ccc3c(c2)OCO3)n1,–,–,–,–,9.08%,10.1%,8.33%,235%,17.9%,inactive,inactive,8.33 µM (active),19.7%,–
CNC(=O)[C@H](CC1=CN=C2C=CCC=C12)NC(=O)[C@@H](CC(=O)NO)CC(C)C,–,–,–,–,22%,26.7%,18.7%,31.3%,8.09%,inactive,inactive,inactive,47.4%,–
CNC(=O)c1c(-c2ccc(F)cc2)oc2cc(N(CCO)S(C)(=O)=O)c(C3CC3)cc12,–,–,–,–,4.82%,14.1%,4.16%,64.5%,8.15%,inactive,inactive,18.7 µM (active),10.4%,–
CCC(=O)NCC[C@@H]1CCc2ccc3c(c21)CCO3,–,–,–,–,98.2%,71.2%,107%,184%,117%,inactive,inactive,inactive,89.9%,–
Cc1ccc(S(=O)(=O)OCC(=O)Nc2ccc(C(=O)O)c(O)c2)cc1,–,–,–,–,61.2%,124%,75.5%,96.8%,25.4%,inactive,inactive,11.8 µM (active),85.7%,–
CN1CCN(c2cccc(Nc3nc4c(-c5ccc(S(C)(=O)=O)cc5)cccn4n3)c2)CC1,–,–,–,–,11.4%,11.4%,10.2%,83%,50.9%,inactive,inactive,3.72 µM (active),11.3%,–
CC1(COc2ccc3c(c2)ncn3-c2ccc3cccc(N4CCC(N)CC4)c3n2)COC1,–,–,–,–,5.45%,14.5%,4.9%,5.87%,3.06%,inactive,inactive,inactive,6.71%,–
